Compounds without any hit were thinned out: in the full panel of roughly 83,000, 20% have a hit.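 How to read the values: 0–100, growth inhibition (40 = 60% inhibited); 0, no net growth; -100 to 0, cell death (-40 = 40% of starting cells died; -100 = all dead).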 A number with no mark means an inactive call. Calls of active or inactive are those of the source. Rule for the calls: active = growth percent below 10; inactive = the rest.
tested on: HCT-15 colon; assay: NCI-60 one-dose screen, 48 h (100 = growth as untreated, 0 = no growth, -100 = all killed); conditions: 10 µM unless noted

| SMILES | growth |
| --- | --- |
| COCCn1cc(-c2csc(-c3c[nH]c4ccccc34)n2)c2cccnc21 | 25.8% |
| CCN(CC)c1ccc(-c2cc(-c3cc(OC)c(OC)c(OC)c3)nc(N3CCC(O)CC3)c2C#N)cc1 | -36.7% (active) |
| CN1C(=O)/C(=C/c2ccc(C(=O)Nc3ncc(Cc4cccc(C(F)(F)F)c4)s3)cc2)SC1=S | 36.3% |
| Nc1ncnc2c1N=C(c1ccc(Cl)cc1)CC(c1cccc(Nc3ccnc4cc(Cl)ccc34)c1)N2 (stereo not drawn) | 21.1% |
| COCCn1cc(-c2nc(-c3cc4cccnc4n3C)cs2)c2ccccc21 | 21.5% |
| COC(=O)[C@]1(C)CCC[C@]2(C)[C@H]3C[C@@H]4[C@H]5[C@@H]6CC/C(=N\OCC/C(N)=N/O)[C@H]5[C@@]3(CC[C@H]21)CC4(C(C)C)O6 | 36.6% |
| Cc1cccc(-c2nc(C(C)C)sc2-c2ccnc(NCCCNS(=O)(=O)c3ccc(Cl)cc3)c2)c1 | 36.5% |
| O=C(/C=C/C12c3ccccc3C(c3ccccc31)C1C(=O)NC(=O)C12)c1ccc(Cl)cc1Cl (stereo not drawn) | 11% |
| CC(C)(C)CC(C)(C)Nc1c(-c2c(O)c3ccccc3oc2=O)nc2sc3ccccc3n12 | 20% |
| CN(C)CCC(CCN(C)C)(C(=O)O)c1ccccc1 | 99.7% |
| Cn1c(=O)[nH]c(=O)c2nc3c(nc21)-c1ccccc1C3=O | 102% |
| C=C(c1ccc(C(=O)O)c(F)c1)c1cc2c(cc1C)C(C)(C)CCC2(C)C | 80.9% |
| C=C1C(=O)O[C@H]2[C@H]1CC/C(COC(=O)C(=O)c1c[nH]c3ccc(Cl)cc13)=C\CC[C@@]1(C)O[C@@H]21 | -58.4% (active) |

— PubChem BioAssay (NCI)
